# 3T3 cytotox = Cytotoxic Profiling in NIH 3T3 Cell Line of Diverse Libraries Using Quantitative High-Throughput Screening; NIH 3T3 viability, CellTiter-Glo ATP luminescence, 48-72 h; Potency, µM (doses to about 96.7 µM), without a hit: top-dose activity change, negative = cytotoxicity, usual class: inhibitors; hit rate 4.3% among 94,000; note: nearly all actives have a fitted effect of over 55% in size
#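 NIH 3T3 cells at 400 cells/well received 23 nL of compound by pintool and were incubated 48 or 72 h at 37 °C. Viability was read as ATP-coupled CellTiter-Glo luminescence.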
# SNCA expr inhib = Primary qHTS assay for inhibitors of alpha-synuclein gene (SNCA) expression; HEK-293 SNCA-luciferase knock-in, luminescence, 24 h; Potency, µM (series often up to 57.2 µM), inactives show at the top dose activity change, negative = inhibition, actives largely listed as inhibitors; hit rate 0.17% among 140,000; AID 1671194, 2021;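 note: plate controls were DMSO cells for no effect and cell-free wells for full effect; nearly all actives have a fitted effect of over 45% in size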
# NPR1 antag = Natriuretic polypeptide receptor (hNpr1) antagonism - Primary qHTS. Atrial natriuretic peptide receptor 1 (Homo sapiens), P16066. hit rate 1.6% among 76,000. HEK293 hNpr1 GloSensor cGMP, ANP-stimulated luminescence. Potency, µM (series often up to 46.3 µM), for inactives: at the highest dose activity change, negative = inhibition, most hits filed as inhibitors; calls by dose curve; note: nearly all actives have a fitted effect of over 60% in size
#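 Compound pre-incubated 30 min at room temperature on GloSensor-loaded HEK293 cells stably carrying hNpr1 and the pGS-40F cGMP biosensor. Stimulation uses hNppA at 0.1 nM final; luminescence is taken at baseline and 20 min post-agonist.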
# Luciferase inh = Firefly luciferase inhibition profiling of diverse chemical library using quantitative high-throughput screening; Luciferin 4-monooxygenase (Photinus pyralis), P08659; purified P. pyralis luciferase, luminescence, biochemical; Potency, µM (titrated, usually from 115 µM), hits mostly inhibitors; hit rate 2.5% among 76,000; note: nearly all actives have a fitted effect of over 65% in size
# Target sequence (P08659 whole entry, looked up): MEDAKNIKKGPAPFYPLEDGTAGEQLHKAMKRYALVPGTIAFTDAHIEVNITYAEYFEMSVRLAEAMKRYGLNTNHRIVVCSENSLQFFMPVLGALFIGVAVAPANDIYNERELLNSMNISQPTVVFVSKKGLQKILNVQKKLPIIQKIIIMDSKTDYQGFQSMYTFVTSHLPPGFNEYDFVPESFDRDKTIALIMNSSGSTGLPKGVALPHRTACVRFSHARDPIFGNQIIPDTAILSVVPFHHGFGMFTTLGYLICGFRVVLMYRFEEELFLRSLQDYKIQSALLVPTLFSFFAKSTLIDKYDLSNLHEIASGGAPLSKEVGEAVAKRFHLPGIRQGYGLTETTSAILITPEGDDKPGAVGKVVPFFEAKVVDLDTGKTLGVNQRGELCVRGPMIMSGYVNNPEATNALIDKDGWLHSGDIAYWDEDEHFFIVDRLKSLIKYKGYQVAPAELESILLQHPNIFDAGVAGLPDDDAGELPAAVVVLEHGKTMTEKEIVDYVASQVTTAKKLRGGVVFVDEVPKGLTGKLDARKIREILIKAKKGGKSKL
#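 Inhibitors were tested against purified firefly luciferase in a biochemical, low-substrate format (both substrates at 10uM) and luminescence measured with a CCD imager.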
# HEK293 viab = GF-AFC viability counterscreen for inhibitors of alpha-synuclein gene (SNCA) expression | Potency, µM (highest dose often 57.1 µM), for the others: at the top dose activity change, negative = cytotoxicity, actives largely listed as cytotoxic | hit rate 0.12% among 150,000 | HEK-293-SNCA-luc viability, GF-AFC fluorescence, 24 h;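 note: 0% = DMSO-treated cells and -100% = medium-only wells without cells; nearly all actives have a fitted effect of over 30% in size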
#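 HEK-293-SNCA-luc cells (1500/well) plated 24 h, then exposed 24 h to a dilution series; GF-AFC added 30 min at 37C, fluorescence 405/540 nm; normalised to medium-only and DMSO wells, Hill fit.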
# HEK cytotox = Cytotoxic Profiling in HEK 293 Cell Line of Diverse Libraries Using Quantitative High-Throughput Screening | HEK 293 viability, ATP luminescence (CellTiter-Glo), 48-72 h | AID 1345083, 2018 | Potency, µM (highest dose often 115 µM), for inactives: at the top dose activity change, negative = cytotoxicity, actives largely listed as inhibitors | hit rate 6.6% among 94,000; note: nearly all actives have a fitted effect of over 60% in size
#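 HEK 293 cells seeded at 250 cells/well were exposed to compound for 48 or 72 hr at 37 degree Celsius. Viability taken as ATP content by CellTiter-Glo luminescence.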
# * marks the source's active call; other numbers are inactive results; i = inactive; u = inconclusive; x = not tested or not shown; [ ] = another dose, or the depositor's remark. Shown are actives, neighbours in structure and some others; about 7.2% of the full set was active somewhere. Unless noted, calls come from the whole dose curve; as a rule, active = well fitted curve in the direction sought with a large enough effect; inconclusive = small, poorly fitted or top-dose-only effect, or another doubt; inactive = no such curve, though single readings can be large; an effect the other way counts as inactive or inconclusive. Unless noted, % is set by controls: 0 for no effect and ±100 for the full control effect; potency is the fitted concentration of half-maximal effect.
SMILES,3T3 cytotox,SNCA expr inhib,NPR1 antag,Luciferase inh,HEK293 viab,HEK cytotox
COc1ccc(-c2ccc3ncn(C)c(=O)c3n2)cc1OC,35µM*,12%[87.6 µM],0%[70.6 µM],i,-8%[87.6 µM],u
COCCN1C(=O)N(C)C(=O)C12CCN(Cc1ccc(C(=O)OC)cc1)C2 (configuration not stated),-15%,3%,x,x,-19%,-8%
O=C(NCCc1ccc(Cl)cc1)c1ccc2nnc(Cc3ccco3)n2c1,u,0%,x,x,-4%,-28%
COc1ccc(Nc2ccc3c(n2)CN(Cc2ccccc2C)C(=O)CO3)cc1,79µM*,-12%[87.6 µM],u,i,u,89µM*
Cc1nc(C2CC(O)C2)cc(N2CCN(c3cnn(C)c(=O)c3)CC2)n1 (configuration not stated),-1%,-17%,2%,i,0%,i
CCOCc1nc(C2CCCN(C(=O)Nc3cccc(F)c3C)C2)no1 (configuration not stated),-5%,87%,-24%,u,3%[12.5 µM],7%
OCc1cccc(-c2ccc3ncc(Nc4cccc(C(F)(F)F)c4)n3n2)c1,50µM*,u,-20%[70.6 µM],i,u,u
COc1ccc(-c2cc(C(=O)Nc3cccc(C(F)(F)F)c3)c3cnn(C)c3n2)cc1,u,x,x,x,x,35µM*
COc1ccc(N2CCN(c3nc(C(=O)NC4CC4)cs3)CC2)cc1,28µM*,-27%,u,i,-3%,32µM*
COc1cc(F)cc(-c2ncc3c(n2)OCCN(Cc2ccc(F)cc2F)C3=O)c1,u,67%[87.6 µM],u,i,-1%[87.6 µM],u
COc1ccc(S(=O)(=O)N[C@H]2C[C@@H](c3nc(-c4ccc(C)cc4)no3)N(C)C2)cc1,u,87%[87.6 µM],u,25µM*,-14%[87.6 µM],79µM*
CCNC(=O)N1CCC(c2noc(-c3ccccc3)n2)C1 (configuration not stated),-10%,-10%,7%,i,-18%,-2%
Cc1ccc([S+](=O)([O-])N2CCCC(C(=O)N3CCC(c4nc5ncccc5[nH]4)CC3)C2)cc1 (configuration not stated),u,-4%,x,x,-13%,50µM*
CC1=C[C@@H](CN2CCN(CCO)CC2)[C@H](C(C)C)C[C@H]1Cc1nnc(-c2ccccc2F)o1,u,10%,1%,i,-30%,u
COc1ccc(F)cc1-c1ccc(CN2CCC(NC(=O)NC3CCCC3)C2)cc1 (configuration not stated),13µM*,x,x,x,x,20µM*
O=C(C1CCN(c2nccc(Nc3ccccc3Cl)n2)CC1)N1CCC(Cc2ccccc2)CC1,u,-11%,x,x,0%,25µM*
COCC1(c2nc(C3CCOCC3)nn2C(C)(C)C)CC1,3%,5%,0%,i,9%,-1%
COc1ccc(NC(=O)c2ccc3c(c2)NC(C)(COCC2CC2)CO3)cn1 (configuration not stated),u,21%[87.6 µM],-20%[70.6 µM],u,-3%[87.6 µM],u
CC(c1ccccc1)N1CCN(c2cccc(CN(C)S(C)(=O)=O)c2)CC1 (configuration not stated),u,x,x,x,x,45µM*
N#Cc1ccc(CN2C3CCC2CN(C(=O)c2ccncc2)C3)cc1,u,-17%[87.6 µM],-7%[70.6 µM],i,-3%[87.6 µM],u
N[C@@H]1CCN(Cc2ccccc2OCc2ccc(Cl)cc2)C[C@H]1O,28µM*,1%,0%,i,-14%,22µM*
COc1ccccc1-c1cc2c(ccn2CC2CCN([S+](C)(=O)[O-])CC2)c(N2CCOCC2)n1,u,5%,-5%,i,10%,u
S=C(NC1CCCCC1)N[C@H]1CO[C@H]2[C@@H]1OC[C@@H]2n1cc(-c2ccccn2)nn1,u,-7%[87.6 µM],u,i,-9%[87.6 µM],89µM*
COc1cc(CNC(=O)c2ccc3c(c2)NC(C)(CNc2ccccc2)CO3)cc(OC)c1 (configuration not stated),u,u,1%,i,-7%,35µM*
Cc1cc(=O)n(CC(=O)Nc2ccc(C(C)C)cc2)c(N2CCN(c3ccccc3)CC2)n1,32µM*,-22%,-1%,i,-12%,u
SMILES,3T3 cytotox,SNCA expr inhib,NPR1 antag,Luciferase inh,HEK293 viab,HEK cytotox
Cc1ncsc1CN1CCC(N2CC3(CCCCC3)C2c2ccccc2)CC1 (configuration not stated),u,-3%,x,x,2%,45µM*
Cc1oc(C(O)c2ccccc2F)nc1C(=O)Nc1ccc2[nH]ccc2c1 (configuration not stated),u,-2%[87.6 µM],-8%[70.6 µM],63µM*,-4%[87.6 µM],100µM*
CS(=O)(=O)c1ccc(OCC2(CNCc3cccc(C(F)(F)F)c3)C[C@@H](O)[C@@H](O)C2)cc1 (some centres not stated),u,-19%,-4%,i,0%,79µM*
O=C(NCc1ccccc1)C1CCc2nnc(-c3cccc(C(F)(F)F)c3)n21 (configuration not stated),-24%,-22%,x,x,4%,-29%
O=C1NC2(CCN(Cc3ccccc3C(F)(F)F)CC2)COc2ccccc21,i,-2%,0%,i,3%,-3%
CC(=O)N(C)CCc1noc(C2CN(Cc3c(F)cccc3Cl)C2)n1,u,-17%,-1%,i,-12%,40µM*
Cc1nn2c(c1-c1ccccc1N1CCCC1)N(C(=O)C(C)C)CCC2,u,-26%[87.6 µM],6%[70.6 µM],i,-12%[87.6 µM],35µM*
COc1cc2c(cc1OC)CN(C(=O)[C@@H](NCc1ccncc1)C(C)(C)C)CC2,x,x,x,x,-21%,x
COc1ccc(CC(=O)N2CCCN(c3cc(-c4ccc(Cl)cc4)[nH]n3)CC2)cc1,u,-25%,u,i,-16%,40µM*
Cc1ccc(-c2cc3c(ccn3C)c(C(=O)NCCc3cnc[nH]3)n2)cn1,28µM*,16%[87.6 µM],5%[70.6 µM],i,-6%[87.6 µM],u
CC(C)C[C@@H]1N[C@H](C(=O)NCc2cccs2)Cc2cn(CC3CC3)c3cccc1c23,71µM*,-6%[87.6 µM],-18%[70.6 µM],i,-15%[87.6 µM],63µM*
CN1CCCN(C(=O)c2ccc(F)cc2)c2ccccc21,u,u,1%,i,-7%,-18%
O=C(CCc1nnn2c1CN(C(=O)c1ccc(F)cc1)CC2)NC1CC1,-17%,-7%,-1%,i,-4%,-8%
COc1cccc(NC(=O)Cn2c(N3CCN(c4ccccc4)CC3)nc(C)cc2=O)c1,u,5%,0%,i,3%,u

# Screening data from PubChem BioAssay.
